# Screening data as filed in PubChem.
# Shown are actives, neighbours in structure and some others; about 6.3% of the full set was active somewhere.
# tim23-1 inh – tim23-1 yeast growth inhibition; S. cerevisiae tim23-1 growth, BacTiter-Glo luminescence, 24 h; actives 1.3% (n = 330,000); inhibition, % at 20 µM; AID 463212;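 active means growth inhibition of the mutant yeast at or above 50%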;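 further: temperature-sensitive mutant grown at 25 °C; plate controls were DMSO-treated mutant yeast for no effect and medium wells lacking yeast for full effect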
# tim10-1 inh – growth inhibitors of tim10-1 mutant yeast; AID 463190; actives 2.2% (n = 330,000); S. cerevisiae tim10-1 ts strain growth, BacTiter-Glo, 24 h; inhibition, % at 20 µM;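 active means inhibition of at least 40%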;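 further: mutant grown at 25 °C; 0% = DMSO wells with yeast and 100% = wells holding no yeast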
# TIM10 inh – TIM10 yeast growth inhibition; actives 1.4% (n = 330,000); inhibition, % at 10 µM; S. cerevisiae TIM10 strain growth, BacTiter-Glo luminescence, 24 h; AID 463195;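 active means inhibition of 40% or more at the single tested concentration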;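 further: wild-type TIM10 isogenic control strain grown at permissive 25 °C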
# Mdm2 MdmX PPI – disrupts the human Mdm2-MdmX interaction; O15151+Q00987; SaOS-2 split-luciferase Mdm2/MdmX complementation, luminescence; inhibition, % at 8 µM; actives 3% (n = 330,000); AID 485346;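 active means inhibition of at least 50% at 8 µM in the primary screen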
# Target sequence (O15151 whole entry, looked up): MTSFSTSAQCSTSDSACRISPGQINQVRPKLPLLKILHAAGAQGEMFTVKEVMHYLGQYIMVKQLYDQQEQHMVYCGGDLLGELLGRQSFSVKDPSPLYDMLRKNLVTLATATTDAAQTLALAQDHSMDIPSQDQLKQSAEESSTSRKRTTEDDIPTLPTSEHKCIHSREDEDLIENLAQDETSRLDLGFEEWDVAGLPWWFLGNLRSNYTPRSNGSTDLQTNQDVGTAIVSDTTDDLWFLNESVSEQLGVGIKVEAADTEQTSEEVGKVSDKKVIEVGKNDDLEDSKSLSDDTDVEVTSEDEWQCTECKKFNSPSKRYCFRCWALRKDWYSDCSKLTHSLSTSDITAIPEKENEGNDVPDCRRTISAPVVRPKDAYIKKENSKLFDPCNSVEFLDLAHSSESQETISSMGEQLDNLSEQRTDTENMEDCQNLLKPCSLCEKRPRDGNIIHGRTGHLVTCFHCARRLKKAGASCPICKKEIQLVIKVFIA
# Target sequence (Q00987 whole entry, looked up): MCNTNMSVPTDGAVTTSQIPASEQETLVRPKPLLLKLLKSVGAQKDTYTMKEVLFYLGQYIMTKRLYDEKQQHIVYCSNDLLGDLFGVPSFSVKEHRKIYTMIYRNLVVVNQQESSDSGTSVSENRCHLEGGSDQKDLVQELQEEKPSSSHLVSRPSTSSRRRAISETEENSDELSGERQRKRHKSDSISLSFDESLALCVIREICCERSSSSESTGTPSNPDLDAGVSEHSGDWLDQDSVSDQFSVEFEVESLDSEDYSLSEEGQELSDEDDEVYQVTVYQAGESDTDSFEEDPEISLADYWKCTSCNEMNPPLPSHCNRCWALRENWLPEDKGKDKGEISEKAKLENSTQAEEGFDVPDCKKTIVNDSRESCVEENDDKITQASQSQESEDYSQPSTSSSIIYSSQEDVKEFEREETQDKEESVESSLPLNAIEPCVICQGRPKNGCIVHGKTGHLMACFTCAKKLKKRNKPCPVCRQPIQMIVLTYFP
# MPTP block – blocks calcium-induced mitochondrial swelling; isolated mouse mitochondria, Ca2+ swelling absorbance, 30 min; inhibition, % at 10 µM; actives 1.4% (n = 360,000);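 active means inhibition of 50% or more, scaled per plate between neutral and stimulator controls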;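 further: 0% = DMSO wells given calcium and 100% = 1 mM EGTA wells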
# TIM10 conf – confirmation of TIM10 yeast growth inhibitors; actives 63% (n = 4,600); S. cerevisiae tim10 strain growth, BacTiter-Glo luminescence, 24 h; AID 463215; inhibition, % at 10 µM; shares compounds with TIM10 inh;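 active means inhibition of yeast growth at or above a set limit in either of two replicates at 10 µM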;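 further: this counterscreen used the strain with wild-type TIM10; 0% = yeast with DMSO and 100% = medium wells lacking yeast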
# tim23-1 confirm – tim23-1 yeast growth inhibition, confirmed; shares compounds with tim23-1 inh; S. cerevisiae tim23-1 growth, BacTiter-Glo luminescence, 24 h; inhibition, % at 20 µM; actives 83% (n = 4,400);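 active means inhibition above about 39% in either of two replicate wells at 20 µM, limit read from the data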;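 further: temperature-sensitive tim23-1 mutant grown at 25 °C; 0% = DMSO wells with yeast and 100% = medium wells without yeast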
# An asterisk follows results filed as active; · = no result given; ! = not confirmed by another sample.
SMILES,tim23-1 inh,tim10-1 inh,TIM10 inh,Mdm2 MdmX PPI,MPTP block,TIM10 conf,tim23-1 confirm
O=C(Nc1ccc2c(c1)OCCO2)c1cccs1,56*,15,45*,-66,1,50*,65*
CCOc1ccc(NC(=O)COC(=O)CC2CC3CCC2C3)cc1 (stereo unspecified),59*,4,44*,14,-1,40*,54*
COC(=O)c1ccc(Oc2ccc3nnc(C)n3n2)cc1,5,17,-8,28,1,·,·
COc1ccc(CNC(=S)Nc2ccccc2-c2ccccc2)cc1,15,24,48*,-28,4,30,·
C=CCS/C(N)=N\N=C\c1c(O)ccc2ccccc12,53*,24,53*,-169,2,42*,71*
Cc1ccc(S(=O)(=O)n2nc(OC(=O)c3cccs3)cc2N)cc1,37,34,47*,16,0,18,·
O=C(C1COc2ccccc2O1)N1CCN(c2ccc([N+](=O)[O-])cc2)CC1 (stereo unspecified),61*,36,43*,21,-1,47*,55*
CC1=NN(C(=O)c2csc(C)c2)C(O)(C(F)(F)F)C1 (stereo unspecified),17,15,-8,17,-2,·,·
O=C(/C=C/c1ccccn1)c1cc(Cl)cc(Cl)c1O,63*,37,61*,-15,1,53*,24
CCCCCCCCC1=NCCc2c1[nH]c1ccccc21,57*,38,45*,31,3,13,43*
C/C(=N\NC(=S)NCCc1ccccc1)c1cccs1,51*,39,41*,4,0,-12,46*
O=C(O)c1ccc(COc2ccc(CO)cc2Cl)cc1,8,10,7,7,0,·,·
N/C(=N\OC(=O)c1ccc(Cl)c(Cl)c1)c1ccccn1,15,20,20,-136,0,·,·
Cc1cc(Br)ccc1OCCCCNCCO,1,15,14,14,-5,·,·
O=C(NC1CC1)c1ccc(-c2nc3ccccc3s2)s1,59*,10,53*,-32,0,51*,68*
COc1cc2c(cc1OC)/C(=C/C(C)=O)OC2,·,·,·,·,-1,·,·
O=CNc1c(Br)cc2c(c1Br)Cc1cc(Br)ccc1-2,·,·,·,·,-1,·,·
Cc1cccc(N=N/C(=C\O)C(=O)c2cccs2)c1,58*,38,43*,40,2,45*,60*
CC(C)C(NC(=O)OCc1ccccc1)C(=O)NC(Cc1c[nH]c2ccccc12)C(=O)O (stereo unspecified),·,·,·,·,-1,·,·
O=C(Cn1nc(C(=O)O)c2ccccc2c1=O)NC12CC3CC(CC(C3)C1)C2,32,37,68*,7,-2,20,·
C[C@@H]1CN([C@H](C)CO)S(=O)(=O)c2ccc(C3=CCCCC3)cc2O[C@H]1CN(C)C(=O)Cc1cccnc1,·,·,·,·,-3,·,·
Cc1ccc(Nc2ncccc2C(N)=O)cc1[N+](=O)[O-],56*,24,43*,-184,-3,40*,69*
CC(C)CN1C(=O)c2ccc(NC(=O)c3cccs3)cc2C1=O,53*,-6,46*,-25,4,50*,54*
CC(=O)Nc1sc2c(c1C(c1ccc(Cl)cc1)N1CCOCC1)CCCC2 (stereo unspecified),51*,29,41*,35,-1,-53,55*
COc1ccccc1-n1cnc2cc(NC(=O)c3ccco3)ccc21,56*,27,44*,39,0,37*,68*
CC1(c2ccccc2)ON(c2ccccc2C(F)(F)F)C1=O (stereo unspecified),62*,-33,54*,46,·,65*,-13
NC(=O)CSc1nc2ccccc2nc1SCC(N)=O,11,1,-6,-28,2,·,·
COc1ccccc1C(=O)Nc1nc2cc3c(cc2s1)OCO3,-1,28,7,-214,3,·,·
S=C(SSC(=S)N1CCOCC1)N1CCOCC1,·,·,·,·,-5,·,·
